Results on eleven molecules are retold here after PubChem BioAssay.

Unmarked numbers belong to inactive results.

This assay can be described thus: forskolin-driven CRE-LacZ activity in PC12 – cell-based, CRE-LacZ reporter, forskolin-stimulated, primary screen (AID 1146).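 Note: PC12 cells with 6xCRE LacZ reporter stimulated by forskolin 10 µM; beta-galactosidase reporter signal reflecting CREB driven transcription.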 As to conditions: luminescence, 4.5 h, higher = more signal, called active from +8 up or from −8 down.
Consider `C=C(C)C1C(=C)CN([C@H](CO)c2ccccc2)C1=O` (stereo partly specified), for which the z-score was 0.176.
For `COc1ccc(C(O)C2C=CC3C(=O)N(c4ccccc4)C(=O)C3N2Nc2ccccc2F)cc1OCc1ccccc1` (stereo unspecified) the value was -0.269; for `COCCCNC(=O)[C@@]1(Cc2ccccc2)N=C(c2ccc(OCCCO)cc2)O[C@H]1c1ccccc1`, -0.437; for `CC(C)C(CO)N1C(=O)[C@@H]2[C@H]3C(=O)OCC=C[C@H]3OC23C=CCN(C(C)C)C(=O)[C@@H]13` (stereo partly specified), -0.681.
On to `[N-]=[N+]=Nc1ccccc1[C@H]1OC(c2ccc(OCCCO)cc2)=N[C@@]1(Cc1ccccc1)C(=O)O`, for which the z-score is -1.38.
Under `Cc1ccc(S[C@]2(C(=O)NC(C)C)CC(=O)N(Cc3ccccc3Cl)[C@@H]2c2ccc(CO)cc2I)cc1` stands 2.53; under `CN(C)CCCCCCNC(=O)[C@@H]1C[C@@H]2C(=O)N[C@@H](CCCCN)C(=O)N2[C@@H]1c1cccc(OCCO)c1`, -0.199; under `CC(C)(C)OC(=O)CC[C@]12N=C(c3ccc(OCCCO)cc3)O[C@H]1c1ccccc1N(CCS(=O)(=O)c1ccccc1)C2=O`, -1.42.
For `COCCn1c(C(=O)N2CCCC2)cc2c1C[C@H]1CN(C(=O)c3ccccc3)[C@@](Cc3ccc(F)cc3)(C(=O)OC)[C@@H]21` the value was -0.442.
Turning to `CC1CC/C=C\[C@H]2OC34C=CCN(C(C)(C)C)C(=O)[C@H]3N(CCCCCCO)C(=O)[C@@H]4C2C(=O)O1` (stereo partly specified), the z-score is -0.21.
Turning to `COCCOC(=O)N1C(=O)[C@@]2(c3cc(C#Cc4ccc(OC)cc4)ccc31)[C@H](C(N)=O)[C@H]1C(=O)O[C@H](c3ccccc3)[C@H](c3ccccc3)N1[C@@H]2c1ccccc1OCCO`, the z-score is -0.134.
